Laboratory results published in PubChem BioAssay (NCATS).
Records with an inconclusive call do not appear. The source made the active and inactive calls. Calls come from the whole dose curve; as a rule, active = well fitted curve in the direction sought with a large enough effect; inconclusive = small, poorly fitted or top-dose-only effect, or another doubt; inactive = no such curve, though single readings can be large; an effect the other way counts as inactive or inconclusive. Non-standard residues stand in square brackets, D forms with d. Residues, ends and D or L forms follow the SMILES beside them. *: point of attachment. Sta = CC(C)C[C@H](N)[C@@H](O)CC(=O)O; Isovaleryl = CC(C)CC(=O)*

Tests used:
[1] = qHTS to identify inhibitors of the type 1 interferon - major histocompatibility complex class I in skeletal muscle: primary screen against the NCATS Pharmaceutical Collection (AID 1347407); conditions: human skeletal muscle cells, IFN-b-induced MHC-I HiBiT luminescence, 24 h; series mostly up to 45.9 µM;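 note: luminescence of HiBiT knocked into endogenous HLA-B as interferon-induced MHC class I level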; note: potency is the fitted concentration of half-maximal effect
Method in brief: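 Cells were seeded with 4 ng/ml IFN-beta, incubated 1 h, then dosed with compounds over eight 1:5 steps up to 46 uM final. After 24 h at 37 C, HiBiT lytic reagent was added and luminescence read after 10 min lysis in the dark.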

[2] = qHTS to identify inhibitors of the type 1 interferon - major histocompatibility complex class I in skeletal muscle: primary screen against the NCATS Mechanism Interrogation Plate v5.0 (MIPE) Libary (AID 1347411); conditions: iHSKM cells + IFN-b, HiBiT-tagged MHC-I luminescence, 24 h; series mostly up to 45.8 µM; note: nearly all actives have a fitted effect of over 65% in size; note: potency is the fitted concentration of half-maximal effect
Method in brief: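 Luminescence from CRISPR HiBit-tagged endogenous HLA-B in human myoblasts reported MHC class I level after 24 h of IFN-beta (4 ng/ml) plus compound. Compounds ran as 11-point 1:3 series, top 46 uM final.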

[3] = biological target: Protein phosphatase 1D (Homo sapiens) (UniProt O15297); test: RapidFire Mass Spectrometry qHTS Assay for Modulators of WT P53-Induced Phosphatase 1 (WIP1) (AID 1347424); conditions: WIP1 dephosphorylation of phosphopeptide, RapidFire MS; series mostly up to 63 µM;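 note: amount of dephosphorylated VEPPL-S-QETFS peptide product formed by WIP1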
Protein phosphatase 1D (Homo sapiens), sequence (O15297 whole entry, looked up): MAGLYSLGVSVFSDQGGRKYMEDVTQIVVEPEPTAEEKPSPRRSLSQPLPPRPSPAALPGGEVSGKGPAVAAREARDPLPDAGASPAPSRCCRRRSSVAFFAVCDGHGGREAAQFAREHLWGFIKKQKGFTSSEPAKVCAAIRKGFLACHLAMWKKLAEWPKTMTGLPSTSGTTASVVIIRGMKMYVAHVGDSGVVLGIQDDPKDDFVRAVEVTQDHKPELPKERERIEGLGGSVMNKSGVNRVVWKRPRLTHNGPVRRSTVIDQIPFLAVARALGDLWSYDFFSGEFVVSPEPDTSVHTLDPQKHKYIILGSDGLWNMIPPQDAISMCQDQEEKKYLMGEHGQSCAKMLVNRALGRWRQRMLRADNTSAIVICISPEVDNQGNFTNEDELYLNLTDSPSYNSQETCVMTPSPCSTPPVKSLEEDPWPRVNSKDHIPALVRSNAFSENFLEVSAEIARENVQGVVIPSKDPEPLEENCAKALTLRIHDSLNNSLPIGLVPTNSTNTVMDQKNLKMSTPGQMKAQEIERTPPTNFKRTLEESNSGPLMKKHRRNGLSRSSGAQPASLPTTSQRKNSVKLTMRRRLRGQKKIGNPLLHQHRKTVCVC
Method in brief: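 Mass-spectrometric measurement of dephosphorylated peptide after a 5 min room-temperature reaction of 10 nM WIP1 with 2 uM phosphopeptide, following 1 h compound preincubation in 30 mM MgCl2 buffer.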

[4] = biological target: Protein phosphatase 1D (Homo sapiens) (UniProt O15297); test: Rhodamine-PBP qHTS Assay for Modulators of WT P53-Induced Phosphatase 1 (WIP1) (AID 1347425); conditions: recombinant WIP1, Rhodamine-PBP phosphate fluorescence, real-time; series mostly up to 57.5 µM
Method in brief: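 5 nM WIP1 + 10 uM Rh-PBP, 50 mM Tris pH 7.5, 30 mM MgCl2, 1 mM TCEP, 0.1 mM EGTA, BSA; cpds pinned, 1 hr RT; + 10 uM phosphopeptide; fluorescence 1-min reads x 11 min; delta = f1 - f0.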

[5] = Primary qHTS for inhibitors of La Crosse Virus (LACV) - induced cell death in SH-SY5Y cells (AID 1508616); conditions: SH-SY5Y LACV cytopathicity rescue, ATP luminescence, 6 d; series mostly up to 4.29 µM;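 note: top concentration of the series differs between compounds; higher means more rescue of cells from virus-induced death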
Method in brief: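 Rescue of virus-induced death was read as ATPLite luminescence after 6 days at 37C, scaled between DMSO wells with LACV and without virus. Cells were SH-SY5Y, 6000/well, infected at 0.01 MOI after compound addition.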

[6] = biological target: Calcium and integrin-binding protein 1 (Homo sapiens) (UniProt Q99828); test: Validation qHTS for Identification of Calcium Integrin Binding protein 1 (CIB1) Competitor (AID 1508618); conditions: CIB1-GST / FITC-alphaIIb peptide fluorescence polarization; series mostly up to 114 µM
Calcium and integrin-binding protein 1 (Homo sapiens), sequence (Q99828 whole entry, looked up): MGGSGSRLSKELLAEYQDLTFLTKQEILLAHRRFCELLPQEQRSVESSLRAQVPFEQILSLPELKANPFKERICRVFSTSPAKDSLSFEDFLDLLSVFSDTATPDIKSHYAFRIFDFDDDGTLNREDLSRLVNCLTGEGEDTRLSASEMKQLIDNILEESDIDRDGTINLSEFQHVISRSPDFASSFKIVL
Method in brief: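 Displacement of FITC-alphaIIb peptide (100 nM) from CIB1-GST (1 uM) is monitored by polarization in quantitative HTS format; buffer carries 5 mM CaCl2 and 125 mM NaCl at pH 7.4, incubations are at room temperature.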

[7] = biological target: Calcium and integrin-binding protein 1 (Homo sapiens) (UniProt Q99828); test: Confirmatory qHTS for Identification of Calcium Integrin Binding Protein 1 (CIB1) Competitor (AID 1508617); conditions: CIB1 binding competition assay, biochemical qHTS; series mostly up to 114 µM; note: potency is the fitted concentration of half-maximal effect; nearly all actives have a fitted effect of over 65% in size
Method in brief: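 Confirmatory qHTS measures displacement of a FITC-alphaIIb peptide (100 nM) from CIB1-GST (1 uM) by fluorescence polarization. Calcium-containing HEPES buffer, pH 7.4; two 15 min room-temperature incubations.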

[8] = Validation qHTS assay for inhibitors of Activation Induced Cytidine Deaminase (AID): UDG Counterscreen signal (AID 1347427); conditions: biochemical UDG counterscreen, fluorescence signal; series mostly up to 115 µM
Method in brief: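 Fluorescence at 560 nm excitation, 665 nm emission reports UDG signal after 250 mM NaOH (2x) addition and 30 min. Enzymes (AID 1 uM, UDG 2 U/mL, at 4/3x) preincubated 10 min with compound, then 4 h with 4x 250 nM DJC20/DJC23 substrate at room temperature.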

[9] = biological target: Single-stranded DNA cytosine deaminase (Homo sapiens) (UniProt Q9GZX7); test: Validation qHTS assay for inhibitors of Activation Induced Cytidine Deaminase (AID): AID signal (AID 1347429); conditions: Recombinant AID, FRET ssDNA deamination with UDG, fluorescence; series mostly up to 115 µM
Single-stranded DNA cytosine deaminase (Homo sapiens), sequence (Q9GZX7 whole entry, looked up): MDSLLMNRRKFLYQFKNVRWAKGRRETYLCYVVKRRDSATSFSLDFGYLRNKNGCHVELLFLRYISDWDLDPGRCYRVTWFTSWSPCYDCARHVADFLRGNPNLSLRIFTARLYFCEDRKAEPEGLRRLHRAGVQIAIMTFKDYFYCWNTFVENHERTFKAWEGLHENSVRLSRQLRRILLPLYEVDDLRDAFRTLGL
Method in brief: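 Compounds (final up to 114 uM) preincubated with AID plus UDG; 250 nM DJC20/DJC23 substrate mix (4x stock) added, 4 hr at room temperature, then NaOH, 30 min. Read 1 fluorescence at 540 nm excitation, 590 nm emission.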

Measured: Potency

Cc1cccc(CN2CCN(C(c3ccccc3)c3ccc(Cl)cc3)CC2)c1 (stereo not drawn)
inactive: [1] | [2] | [3] | [4] | [5]

O=C(O)CCNC(=O)c1ccc(N=Nc2ccc(O)c(C(=O)O)c2)cc1
inactive: [1] | [2] | [3] | [4] | [5]

c1cnc2cc3c(cc2n1)C1CNCC3C1
not listed: [7] | [8] | [9]
inactive: all other assays above

CCCCN(CCCC)CCC(O)c1cc2c(Cl)cc(Cl)cc2c2cc(C(F)(F)F)ccc12 (stereo not drawn)
inactive: [1] | [2] | [3]

Cc1cc(=O)oc2cc(O)ccc12
inactive: [1] | [2] | [3] | [4] | [5]

CN1CCC(=C2c3ccccc3CCc3sccc32)CC1
inactive: [1] | [2] | [3] | [4] | [5]

CC1=C(C)C(=O)C(C(CCCCCC(=O)O)c2ccccc2)=C(C)C1=O (stereo not drawn)
inactive: [1] | [2] | [3] | [4] | [5]

Nc1ncn([C@H]2C[C@H](O)[C@@H](CO)O2)c(=O)n1
inactive: [1] | [2] | [3] | [4]

COc1cc(Nc2c(C#N)cnc3cc(OCCCN4CCN(C)CC4)c(OC)cc23)c(Cl)cc1Cl
active: [1] 7.45 µM | [2] 7.39 µM | [7] 44.7 µM
inactive: [3] | [4] | [5]

O=C(O)c1cn(-c2ccc(F)cc2)c2cc(N3CCNCC3)c(F)cc2c1=O
inactive: [1] | [2] | [3] | [4] | [5]

CCCS(=O)c1ccc2nc(NC(=O)OC)[nH]c2c1 (stereo not drawn)
inactive: [1] | [2] | [3] | [4] | [5]

Oc1ccc(OCc2ccccc2)cc1
inactive: [1] | [2] | [3] | [4] | [5]

Cc1ccc(S(=O)(=O)NC(=O)NN2CC3CCCC3C2)cc1 (stereo not drawn)
inactive: [1] | [2] | [3] | [4] | [5]

O=C(NCCO[N+](=O)[O-])c1cccnc1
inactive: [1] | [2] | [3] | [4] | [5]

CS(=O)(=O)OCCCCOS(C)(=O)=O
inactive: [1] | [2] | [3] | [4] | [5]

CCCCC(CC)COC(=O)C(C#N)=C(c1ccccc1)c1ccccc1 (stereo not drawn)
inactive: [1] | [2] | [3] | [4] | [5]

CN(C)C(=O)COC(=O)Cc1ccc(OC(=O)c2ccc(N=C(N)N)cc2)cc1
inactive: [1] | [2] | [3] | [4] | [5]

CC(C)CC(=O)N[C@H](C(=O)N[C@H](C(=O)N[C@@H](CC(C)C)[C@@H](O)CC(=O)N[C@@H](C)C(=O)N[C@@H](CC(C)C)[C@@H](O)CC(=O)O)C(C)C)C(C)C (Isovaleryl-VV[Sta]A[Sta]-OH)
inactive: [1] | [2] | [3] | [4] | [5]

CC1(C)NC(=O)N(c2ccc([N+](=O)[O-])c(C(F)(F)F)c2)C1=O
not listed: [4] | [7]
inactive: all other assays above

COCCCN1CCC(NC(=O)c2cc(Cl)c(N)c3c2OCC3)CC1
inactive: [1] | [2] | [3] | [4] | [5]

CC(C)Oc1ccc2c(=O)c(-c3ccccc3)coc2c1
inactive: [1] | [2] | [3] | [4] | [5]

c1ccc2[nH]c(-c3cscn3)nc2c1
inactive: [1] | [2] | [3] | [4] | [5]

CC1Cc2ccccc2N1NC(=O)c1ccc(Cl)c(S(N)(=O)=O)c1 (stereo not drawn)
inactive: [1] | [2] | [3] | [4] | [5]

CCN(CC)CCOc1ccc(Cc2ccccc2)cc1
inactive: [1] | [2] | [3] | [4] | [5]

CC(C)C[C@H](NC(=O)[C@H](Cc1ccccc1)NC(=O)c1cnccn1)B(O)O
active: [1] 0.0745 µM | [2] 0.0415 µM
inactive: [3] | [4] | [5]

Nc1cc(C(Cl)=C(Cl)Cl)c(S(N)(=O)=O)cc1S(N)(=O)=O
inactive: [1] | [2] | [3] | [4] | [5]

CNC[C@H](O)c1ccc(O)c(O)c1
not listed: [4] | [7]
inactive: all other assays above

CC(S)C(=O)NCC(=O)O (stereo not drawn)
inactive: [1] | [2] | [3] | [4] | [5]

Cc1ccc(C)c(OCCCC(C)(C)C(=O)O)c1
inactive: [1] | [2] | [3] | [4] | [5]

O=C(NCC1CCCCN1)c1cc(OCC(F)(F)F)ccc1OCC(F)(F)F (stereo not drawn)
inactive: [1] | [2] | [3] | [4] | [5]
